Compound activity deposited in PubChem by National Center for Advancing Translational Sciences (NCATS).
MARV entry inh = Marburg virus entry inhibition. Marburg virus pseudotyped entry inhibition, cell reporter. Potency, µM (highest dose often 37.8 µM), inactives show at the highest dose activity change, negative = inhibition, actives largely listed as inhibitors. AID 540276. 1.8% of 300,000 active; calls by dose curve; tested in HEK293 cells; further: potency means the concentration at half of the fitted maximal effect
FMDV antiviral = foot and mouth disease virus antiviral activity; FMDV antiviral cell-based qHTS; Potency, µM (top dose mostly 57.9 µM), for inactives: top-dose activity change, negative = inhibition, usual class: inhibitors; 1.2% of 410,000 active; AID 1159524; calls by dose curve; tested in HEK293T cells; further: read-out not given here; potency means the concentration at half of the fitted maximal effect; nearly all actives have a fitted effect of over 45% in size
HCMV antiviral = blocks human cytomegalovirus replication; HFF cells, HCMV-luciferase reporter, 72 h; stronger effect = lower value; activity change, negative = inhibition, % at 57.5 µM; 4.5% of 410,000 active; in the data active means activity change below about -60%; inconclusive means no clear call, values can overlap the other calls; inactive means above about -39%
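Two-dose cell screen: HFF monolayers treated with compounds and infected with luciferase-expressing HCMV at 1 PFU/cell, 72 h at 37C, then lysed for luciferase measurement.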
HCV inh = inhibitors of hepatitis C virus infection; Potency, µM (titrated, usually from 41.8 µM), for the others: at the top dose activity change, negative = inhibition, usual class: inhibitors; 3.4% of 340,000 active; Huh7.5.1 HCVcc-Cre infection, luciferase reporter, 44 h; AID 651820; active means well fitted inhibition curve with a large enough effect; inconclusive means small, poorly fitted or top-dose-only effect, or another doubt; inactive means no such curve, though single readings can be large or run the other way; further: potency means the concentration at half of the fitted maximal effect
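Antiviral activity was scored by luciferase reporter output from cells infected with HCVcc-Cre (~0.5 moi) in presence of compound, 44 h infection period, cells seeded 1,000/well 4 h prior.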
LASV entry inh = blocks Lassa virus binding to or entry into cells | Lassa virus pseudotype entry inhibition, cell reporter | Potency, µM (series often up to 37.9 µM), for inactives: at the highest dose activity change, negative = inhibition, usual class: inhibitors | 1.2% of 300,000 active; calls by dose curve; tested in HEK293 cells; further: potency means the concentration at half of the fitted maximal effect; nearly all actives have a fitted effect of over 50% in size
* = called active by the depositor; ? = inconclusive; . = not tested or not shown; + = active, no number; ! = not active in a repeat; [ ] = dose if it differs, or a comment. The list is not random: actives were taken first. Their share in the collection is about 7.9%. On the % scale 0 is the no-effect control and ±100 the full control effect.

SMILES	MARV entry inh	FMDV antiviral	HCMV antiviral	HCV inh	LASV entry inh
CC(C)Cc1ccc(C(C)C(=O)Nc2ccc(O)cc2)cc1 (stereo not given)	.	0%	-66*	-10%	.
COc1ccc(C(=O)c2cn(Cc3ccccc3F)c3cc4c(cc3c2=O)OCO4)cc1	4%[46.1 µM]	0%	-2	.	5%[46.1 µM]
O=C(N/N=C/c1cccc([N+](=O)[O-])c1)C1CC1c1ccccc1 (stereo not given)	?	-1%	-10	-15%	2.2µM*
Cc1cc(Cl)ccc1NC(=O)CN1C(=O)C(=O)c2ccccc21	-21%[46.1 µM]	6%	18	.	-10%[46.1 µM]
CC(NC(=S)NCc1ccc(F)cc1)C12CC3CC(CC(C3)C1)C2 (stereo not given)	?	-19%	-85*	-25%	?
Cc1nonc1NC(=O)CSc1nc(C23CC4CC(CC(C4)C2)C3)nc2ccccc12	.	-22%	-69*	?	.
O=C(c1cc(COc2ccc3ncccc3c2)on1)N1CCCCCC1	?	-6%	-37	?	-23%[46.1 µM]
CC(C)c1cc(C(=O)NC2CCCc3c2cnn3-c2ccccc2F)no1 (stereo not given)	.	-27%	-88*	11µM*	.
CC(C)N(CCNC(=O)COc1ccc2oc3c(c2c1)CCCC3)C(C)C	?	0%	-20	13µM*	-24%[46.1 µM]
CCOc1ccc(-n2nc3ccc(NC(=O)CC)cc3n2)cc1	24%	44%	39	?	?
Cc1ccc(C(=O)NCc2ccc3c(c2)CCN3C(=O)c2ccc(C)cc2)cc1	.	-15%	-64*	.	-24%[46.1 µM]
CC(=O)c1ccccc1NC(C(=O)NC1CCCCC1)c1ccccc1F (stereo not given)	.	.	-11	.	.
CCOC(=O)C1=CNS(=O)(=O)NC1c1ccc(C(=O)OC)cc1 (stereo not given)	.	-12%	-3	-12%[8.37 µM]	.
COc1ccc(S[C@]2(C(=O)NCC(F)(F)F)CC(=O)N[C@@H]2c2ccc(OC)cc2)cc1	.	.	1	.	.
CC(Sc1nnc(-c2cccnc2)n1-c1ccccc1F)C(=O)N1CCCc2ccccc21 (stereo not given)	-1%	.	-65*	6%	.
CCOc1ccc(CCN2C(=S)N([C@@H](CC(C)C)CN3CCCC3CN3C(=S)NC[C@@H]3Cc3ccc(O)cc3)C[C@@H]2CC(C)C)cc1 (stereo not given in full)	.	-26%	?	?	.
CCCOc1ccc(Br)cc1CSC(=N)N	7.3µM*	?	-95*	?	?
Cc1ccc(C(=O)COC(=O)CCC(=O)Nc2ccc(Oc3cc(C)ccc3C(C)C)cc2)cc1	-18%[46.1 µM]	2%	-21	.	17%[46.1 µM]
Cc1cc(N2CCN(C)CC2)nc2ccc(NC(=S)NCCN3CCc4ccccc4C3)cc12	0%	-22%	?	11µM*	.
COc1ccccc1-c1nc(C(=O)NCC2CCCO2)cc2c1[nH]c1ccccc12 (stereo not given)	.	-24%	.	?	.
C=CCOC(=O)N[C@@H](Cc1ccccc1)C(C(=O)OC)=C(C)NCc1ccccc1	-11%[14.2 µM]	.	.	.	.
COc1ccc(/C=N/Nc2cc(N3CCOCC3)ncn2)c(OC)c1	.	-12%	9	6%	.
CC(C)CCn1c(=O)c2ccccc2n2c(CCl)nnc12	?	32µM*	15	?	?
Cc1ccc(-c2noc(C3CCCN(C(=O)c4c(F)cccc4F)C3)n2)cc1 (stereo not given)	-5%	-27%	?	.	25%[14.3 µM]
Cc1ccccc1-n1c(O)c(C=Nc2ccc3c(c2)OCO3)c(=O)[nH]c1=O	15%	-15%	4	19%	8%
SMILES	MARV entry inh	FMDV antiviral	HCMV antiviral	HCV inh	LASV entry inh
Cc1ccc(NC(=O)c2cc(-c3ccco3)nc3ccccc23)cc1S(=O)(=O)N1CCOCC1	?	-21%	-3	-14%	-22%
COc1ccc(-c2n[nH]c3c2C(c2ccc(OC)c(OC)c2)N(c2ccccc2)C3=O)cc1 (stereo not given)	7.3µM*	?	18	18%	?
COc1cccc(CNC(=O)[C@H](C)NC(=O)N2CC(=O)Nc3ccccc32)c1	.	-17%	-3	.	.
CC(=O)C1C(N2CC2)CC2C3CC=C4CC(O)CCC4(C)C3CCC21C (stereo not given)	?	-16%	-76*	11µM*	?
O=C(O)CCSSCCC(=O)O	.	-23%	-30	24%	.
CCC1CN(Cc2cn[nH]c2-c2ccccc2)Cc2cc(OC)ccc2O1 (stereo not given)	.	5%	.	.	.
CC(C)CNC(=O)N1c2ccccc2Sc2ccccc21	?	-10%	-23	-2%	?
CCOC(=O)c1sc2ncnc(NCC(c3cccs3)N(C)C)c2c1C (stereo not given)	?	4%	-16	10µM*	16%
COc1ccc(NC(=O)C2Cc3c(-c4cccc(C(C)=O)c4)ccnc3O2)cc1OC (stereo not given)	.	8.9µM*	-92*	.	.
CCOc1cc(NC(=O)C2CC2)c(OCC)cc1NC(=O)c1ccccc1OCC	10µM*	-29%	-9	?	?
CCOC(=O)N1CCC(NC(=O)c2cc(C(=O)Nc3cccc(C(F)(F)F)c3)ccc2CO)CC1	.	?	?	13µM*	.
Cc1nn(-c2ccccc2)c(C)c1NC(=O)COc1ccc([N+](=O)[O-])cc1	?	?	-7	-22%	-17%
OCCC1CN(CC#Cc2ccccc2)CCN1C1CCCC1 (stereo not given)	1%[46.1 µM]	-13%	-37	-4%	-22%[46.1 µM]
Cn1c(=O)c2c(nc(NCc3ccco3)n2CCc2ccccc2)n(C)c1=O	?	20µM*	?	?	-17%
CC(=O)NC(c1cccc(F)c1)c1nc(-c2ccccc2)cs1 (stereo not given)	.	-11%	11	.	.
CCC(C(=O)OCC(=O)C1(O)CCC2C3CCC4=CC(=O)CCC4(C)C3C(O)CC21C)C(C)C (stereo not given)	?	20µM*	32	?	?
CC(=O)c1c(-c2ccccc2)c2cc(Cl)ccc2[nH]c1=O	-25%[14.2 µM]	3%	-63*	2%	-29%
O=C(O)c1cc2cc(OCc3ccccc3)ccc2[nH]1	-2%	.	89	9%	12%
O=P(c1ccccc1)(c1ccccc1)c1cc(Br)cc(Br)c1OCCO	13µM*	-20%	.	-21%	-4%[46.1 µM]
COc1cc(-c2c(C#N)c(N)nc3c2c(C)nn3-c2ccc(C)c(C)c2)cc(OC)c1OC	21µM*	-13%	136	?	?
O=[N+]([O-])c1ccc(O)c(Nc2ncnc3ccccc23)c1	4%	1%	53	-21%	10%
COCCNC(=S)NN=C1CCCCC1	?	-2%	-5	?	?
CCOC(=O)c1c(C=O)c(C)n(Cc2ccc(C)cc2)c1C	?	?	-1	3.2µM*	?
CCOc1cc(/C=N/NC(=O)c2ccc(CN3CCOCC3)cc2)ccc1OC	?	?	-26	?	2%
COC(=O)C(c1ccccc1)(c1cn(C)c2c(C)cccc12)C(Nc1ccccc1)c1ccccc1 (stereo not given)	.	.	-17	.	.
Cc1cccc(CSc2ccc3nnc(CCNS(=O)(=O)c4ccccc4)n3n2)c1	.	9%	-8	.	-13%[46.1 µM]
Brc1ccc2c(c1)C(OC1CN3CCC1CC3)c1ccccc1CS2 (stereo not given)	4µM*	-11%	-27	32µM*	?
